Most compounds without a hit are left out; they make up all but 1.4% or so of the library.
BRCA1 expr act: activators of BRCA1 expression | Potency, µM (titrated, usually from 46.1 µM), without a hit: at the top dose activation, hits mostly activators | MCF7-BRCA1-FFLuc reporter, luminescence, 48 h; response scale: scaled: vehicle 0%, 10 µM genistein 100% | actives 1.1% (n = 380,000); note: nearly all actives have a fitted effect of over 80% in size
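MCF7-BRCA1-FFLuc cells, 2000/well in phenol-red-free MEM, attached 2 h then treated 48 h at 37 C. Luciferase luminescence read 15 min after reagent; normalized to genistein maximum activation (10microM) and DMSO, concentration-response fitted.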
EPAC1 agonist: activates human EPAC1 exchange factor; Potency, µM (titrated, usually from 154 µM), for the others: at the highest dose activation, actives largely listed as activators; EPAC1 agonist qHTS, biochemical assay; response scale: 100% = response to 6.5 mM cAMP; O95398; actives 0.073% (n = 360,000); note: nearly all actives have a fitted effect of over 60% in size
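EPAC1 100 nM, Rap1B–BODIPY-GDP 250 nM, unlabeled GDP 50 uM; compound titration; 5 min RT; kinetic read ex480/em540 at 5-min intervals ×30 min; data normalized to 6.5 mM cAMP agonist control.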
EPAC2 agonist: EPAC2 (human) agonism. actives 0.079% (n = 360,000). AID 720711. Q8WZA2. EPAC2 activation, biochemical qHTS; response scale: 100% = 6.5 mM cAMP response. Potency, µM (series often up to 154 µM), inactives show at the top dose activation, hits mostly activators; note: nearly all actives have a fitted effect of over 50% in size
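Setup: EPAC2 100 nM, labeled Rap1B complex 250 nM, free GDP 50 uM. Compound titrations pinned in, brief spin, 5 min room temperature incubation. Kinetic fluorescence read over 30 min, normalized to 6.5 mM cAMP.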
EPAC1 antagonist: blocks human EPAC1 exchange factor; EPAC1 GEF assay, Rap1b-BODIPY-GDP exchange fluorescence; AID 720709; Potency, µM (titrated, usually from 115 µM), inactives show at the highest dose activity change, negative = inhibition, most hits filed as inhibitors; O95398; actives 0.14% (n = 360,000);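 note: plate controls were vehicle for no effect and positive control for full effect; nearly all actives have a fitted effect of over 50% in size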
USP1-UAF1 inh: USP1/UAF1 (human) deubiquitinase inhibition; O94782; recombinant USP1/UAF1, Ub-Rhodamine cleavage fluorescence; Potency, µM (series often up to 57.1 µM), inactives show top-dose activity change, negative = inhibition, most hits filed as inhibitors; actives 0.23% (n = 390,000); note: % is set by controls: 0 for no effect and ±100 for the full control effect; nearly all actives have a fitted effect of over 60% in size
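USP1/UAF1 complex (1 nM) preincubated 15 min at room temperature with compound, then Ub-Rho substrate (150 nM final) added. Kinetic fluorescence at 480/540 nm over 6 reads at 60 s intervals; 50 mM HEPES pH 7.8, 0.5 mM EDTA, 0.1 mg/ml BSA, 1 mM TCEP, 0.01% Tween-20.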
EPAC2 antag: EPAC2 (human) antagonism | EPAC2 GEF exchange of Rap1B-BODIPY-GDP, fluorescence | Potency, µM (titrated, usually from 114 µM), without a hit: at the highest dose activity, negative = inhibition, hits mostly inhibitors | actives 0.18% (n = 360,000) | AID 720708; note: % is set by controls: 0 for no effect and ±100 for the full control effect; nearly all actives have a fitted effect of over 45% in size
An asterisk follows results filed as active; ? = inconclusive; · = no result given. Calls come from the whole dose curve; as a rule, active = well fitted curve in the direction sought with a large enough effect; inconclusive = small, poorly fitted or top-dose-only effect, or another doubt; inactive = no such curve, though single readings can be large; an effect the other way counts as inactive or inconclusive. Potency is the fitted concentration of half-maximal effect.

SMILES	BRCA1 expr act	EPAC1 agonist	EPAC2 agonist	EPAC1 antagonist	USP1-UAF1 inh	EPAC2 antag
O=S(=O)(NCCS(=O)(=O)N1CCN(c2ccc(F)cc2)CC1)c1ccc(F)cc1	-1%	-11%	-2%	10%	-25%	5%
N=C1/C(=C/c2coc3ccccc3c2=O)C(=O)N=C2SC(c3ccco3)=NN12	-29%	89µM*	100µM*	161%	178%	84%
Cc1cccc(NC(=O)C(=O)NNC(=O)c2ccc(C(C)(C)C)cc2)c1	42%	-19%	-10%	?	-11%	53%
Cc1ccc(C)c(OCc2cc(C(=O)N3C[C@@H](C)O[C@@H](C)C3)no2)c1	4.5µM*	-6%	3%	-11%	-2%	-10%
COc1ccc2c(CC(=O)OCC(=O)N3CCc4ccccc43)coc2c1	11%	7%	5%	-13%	-24%	-2%
CC(C)(C)N1CC(c2nc3ccccc3n2CCOc2ccccc2)CC1=O (stereo not given)	-26%	-5%	10µM*	10%	-15%	-11%
O=C(CCS(=O)(=O)c1ccccc1)Nc1ccc2c(c1)OCO2	7.9µM*	-3%	9%	-11%	0%	8%
Cc1oc(-c2ccc(-c3ccccc3)cc2)nc1CN1CCN(CC(=O)N(C)C)CC1	8.9µM*	13%	-3%	-19%	-21%	-4%
CN(C(=O)CN1CCN(c2cc(-c3cccc4oc5ccccc5c34)ncn2)CC1)c1ccccc1	12%	11%	17%	7%	·	-3%
O=C(O)C(c1ccccc1)N1C(=O)/C(=C\c2ccc(O)c(O)c2)SC1=S (stereo not given)	-3%	-3%	-2%	32µM*	?	22µM*
CCOc1cc(-c2ccc3c(c2)OCO3)cc(=[O+]CC)c2c(C)oc(C)c12	0%	·	·	·	·	·
Cc1cc2oc(=O)cc(CN(C)Cc3cccc(F)c3)c2cc1C	11µM*	10%	12%	2%	-30%	-29%
Cn1cc(Cl)c(C(=O)Nc2nc3ccccc3s2)n1	47%	3%	3%	3%	?	-1%
COc1ccc(C2=CC3=C(Br)C(=O)C(C)(OC(=O)c4ccco4)C(=O)C3=CO2)cc1 (stereo not given)	-10%	-5%	17%	?	25µM*	?
COc1ccc(NC(=O)c2sccc2C)c([N+](=O)[O-])c1	11µM*	-2%	4%	-8%	-14%	10%
COc1ccc(/C=C2\SC(=S)N(CCC(=O)N3CCCCC3)C2=O)cc1	-27%	3%	-4%	-12%	-5%	-4%
CC(C)C1Nc2ccc(S(N)(=O)=O)cc2C2C=CCC21 (stereo not given)	-10%	7%	7%	-7%	-18%	-8%
COc1cc2c(NC3CCN(C)CC3)nc(N3CCCN(C)CC3)nc2cc1OCCCN1CCCCC1	-51%	·	·	·	·	·
CC(=O)c1sc(NC(=O)c2c(F)cccc2F)nc1-c1ccccc1	23%	-6%	8%	-18%	-24%	0%
CSCCC(NS(=O)(=O)c1ccc(Cl)cc1)C(=O)N1CCN(c2ccccc2)CC1 (stereo not given)	-30%	-7%	-7%	11%	-16%	0%
CCOc1ccc(C2C(=O)N(C3CCCCC3)CC(=O)N2Cc2ccccc2OC)cc1OC (stereo not given)	·	·	·	·	1%	·
C/C(=N\OCc1ccc(C#N)cc1)c1ccccc1	?	-8%	4%	8%	-9%	1%
Cc1ccc(C(=O)c2coc3c2C(=O)C(=O)c2ccccc2-3)cc1	18µM*	9%	5%	8%	-18%	1%
COc1cccc(NC(=O)Cn2c(=O)n(-c3ccc(CC(=O)NCC4CCCO4)cc3)c(=O)c3ccccc32)c1 (stereo not given)	2%	·	·	·	-16%	·
COC(=O)c1sc2nc3c(cc2c1N)COC(C)(C)C3	4.5µM*	-2%	-11%	4%	-22%	1%
SMILES	BRCA1 expr act	EPAC1 agonist	EPAC2 agonist	EPAC1 antagonist	USP1-UAF1 inh	EPAC2 antag
Nc1ccc(-c2nc3ccc([N+](=O)[O-])cc3[nH]2)cc1	2µM*	4%	3%	-2%	-1%	-2%
COCCN1C=C2C(=O)C(C)(OC(=O)CCC(=O)OC)C(=O)C(Br)=C2C=C1c1ccc(OC)cc1 (stereo not given)	0%	6%	12%	-18%	25µM*	23%
CN(C)c1ccc(/C=C/c2c[n+](C)cc3ccccc23)cc1	-57%	·	·	·	·	·
CSc1ccccc1OCc1cc(C(=O)N[C@H]2CCCCNC2=O)no1	11µM*	2%	6%	5%	-24%	-1%
O=C(c1cc2cc(Br)ccc2o1)N1CCCCC1	4.5µM*	0%	11%	-4%	-30%	?
O=C(N/N=C/c1ccc(O)c(O)c1)c1ccc(CSc2cccc3cccnc23)cc1	-29%	-3%	3%	35µM*	-13%	0%
Fc1ccc(CSc2nnc(-c3ccccn3)o2)cc1	4µM*	0%	3%	-14%	-21%	2%
COc1cc(Cl)cc(C(c2c(C(=O)O)[nH]c3ccccc23)c2c(C(=O)O)[nH]c3ccccc23)c1O	-15%	-1%	2%	-22%	?	-4%
CN(CCCN(Cc1ccc(Cl)cc1)c1ccc(Br)cn1)C(=S)NCCCc1cnc[nH]1	0%	·	·	·	·	·
c1ccc(-c2ccccc2-c2nc(-c3ccncc3)no2)cc1	10%	27%	18%	-8%	-7%	-5%
O=C(NCC1CCCO1)C1CCN(C(=O)c2ccc(Cl)cc2)CC1 (stereo not given)	-62%	1%	1%	-6%	-18%	6%
O=C(NCc1ccco1)c1sc2cc(F)ccc2c1Cl	13µM*	12%	20%	-12%	-13%	-4%
N#Cc1c(-c2ccccc2)nc(SCC(=O)N(c2ccccc2)c2ccccc2)[nH]c1=O	-27%	-10%	-3%	-6%	-26%	2%
O=C(O)CCCN1C(=O)/C(=C\c2ccc(-c3nc4ccccc4s3)o2)SC1=S	-8%	1%	-7%	-9%	?	3%
Cc1ccc(S(=O)(=O)Oc2cccc(/C=N/Nc3ccc(C(=O)O)cc3)c2)cc1	63%	1%	-1%	2%	-26%	56µM*
CC(=O)N1CCN(C(=O)c2cc(S(=O)(=O)N3CCN(c4ccccc4)CC3)ccc2Cl)CC1	-7%	6%	2%	-2%	-23%	9%
Cn1cc([C@]2(O)C(=O)Nc3ccc(OC(F)(F)F)cc32)c2ccccc21	·	-18%	-6%	-15%	·	22µM*
COc1ccc2c(=O)c(-c3ccc(OC)c(OC)c3)coc2c1	11µM*	-15%	-11%	-5%	-11%	-1%
CCC(=O)c1ccc(OCc2ccccc2)c(OC)c1	6.3µM*	-12%	1%	1%	-21%	1%
CCN(CCn1cccn1)C(=O)c1cc(COc2ccccc2SC)on1	11µM*	5%	-1%	8%	-9%	-4%
O=C(N[C@H]1/C=C\[C@@H](O)CCCC1)OCc1ccccc1	4.5µM*	-28%	3%	2%	?	-17%
O=C1C=C(c2ccccc2)C(c2ccccc2)C1 (stereo not given)	-24%	14%	5%	-2%	-8%	35µM*

Screens: PubChem, National Center for Advancing Translational Sciences (NCATS)
